The results in this text go back to PubChem BioAssay (NCI).

Assay [1] in a line: NCI Yeast Anticancer Drug Screen. Data for the rad50 strain (AID 155).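 Note: 0% = growth of vehicle-only cultures of the same strain.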 As to conditions: S. cerevisiae rad50 strain growth inhibition, hits give high values. The gist of the method: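 A DNA repair-deficient yeast mutant serves as the test organism; compound-induced growth inhibition is calculated against vehicle-treated cells.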
The nature of assay [2]: NCI Yeast Anticancer Drug Screen. Data for the mec2-1 strain (AID 157). The settings on record: S. cerevisiae mec2-1 strain, hits give high values. The gist of the method:
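Compounds were applied to mec2-1 yeast cells. Their growth was then compared with that of vehicle-treated cultures to give growth inhibition.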

The nature of assay [3]: NCI Yeast Anticancer Drug Screen. Data for the sgs1 mgt1 strain (AID 161).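 Note: 0% = growth of cultures given vehicle only.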 As to conditions: S. cerevisiae sgs1 mgt1 strain, hits give high values. The gist of the method: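 Percent growth inhibition was derived by comparing compound-exposed mutant yeast with vehicle-exposed cultures. The strain carries alterations in DNA damage repair.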
The nature of assay [4]: NCI Yeast Anticancer Drug Screen. Data for the cln2 rad14 strain (AID 165).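 Note: 0% = growth equal to vehicle treated cultures.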 As to conditions: S. cerevisiae cln2 rad14 strain, hits give high values. A digest of the protocol:
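Strain: cln2 rad14 yeast, altered in cell cycle control and DNA damage repair. Read-out: growth inhibition vs vehicle.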

Assay [5] in a line: NCI Yeast Anticancer Drug Screen. Data for the bub3 strain (AID 167). The settings on record: S. cerevisiae bub3 mutant strain, hits give high values. The gist of the method: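 Inhibition values come from growth of compound-treated mutant yeast normalised to vehicle-treated controls.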
A short description of assay [6]: NCI Yeast Anticancer Drug Screen. Data for the mlh1 rad18 strain (AID 175). As to conditions: S. cerevisiae mlh1 rad18 strain growth inhibition, hits give high values. The gist of the method: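 A repair-deficient yeast strain is exposed to test compound, and growth is scored relative to vehicle-treated controls.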
[7] abbreviates: at 5.0 µM (retest, dose inferred, filed as 0.5).
Where [8] appears, read: at 50.0 µM (retest, dose inferred, filed as 5.0).

Each structure is given as a SMILES string. The panel holds about 79,000 compounds, 15% with a hit somewhere; the sample as a whole holds those more often. Unmarked numbers belong to inactive results. Active and inactive are the calls of the source. Cut-off read from the data, not from the text of the source: active = growth inhibition above about 70%; inactive = the rest.

Consider `CCOC(=O)/C(Cl)=C(\C)Nc1nc2c(ccc3ccccc32)s1`, for which the growth inhibition in assay [1] (setting [7]) was 22%; in assay [1] (setting [8]), 20%; in assay [1] (at 50.0 µM), 8.8%; in assay [2] (setting [7]) it was 1%; in assay [2] (setting [8]) it was 66%; in assay [2] (at 50.0 µM), 26.6%. Besides, the growth inhibition in assay [3] (setting [7]) was -8%; in assay [3] (setting [8]), 31%; in assay [3] (at 50.0 µM), -0.75%; in assay [4] (setting [7]), 15%; in assay [4] (setting [8]), 71% (active); in assay [4] (at 50.0 µM), 97.3% (active). Further, the growth inhibition in assay [5] (setting [7]) was -4%; in assay [5] (setting [8]) it was 94% (active); in assay [5] (at 50.0 µM), 94.9% (active); in assay [6] (setting [7]), 0%; in assay [6] (setting [8]) it was 21%; in assay [6] (at 50.0 µM), 0.6%.
Regarding `CN(C)CCCC1(c2ccccc2)SC(C)(C)c2ccc(Cl)cc21` (configuration not stated), the growth inhibition was -36% in assay [1] (setting [7]); 28% in assay [1] (setting [8]); 15.3% in assay [1] (at 50.0 µM); -4% in assay [2] (setting [7]); 7% in assay [2] (setting [8]); 28.9% in assay [2] (at 50.0 µM). Besides, the growth inhibition in assay [3] (setting [7]) was 0%; in assay [3] (setting [8]) it was 39%; in assay [3] (at 50.0 µM) it was 44.2%; in assay [4] (setting [7]), 0%; in assay [4] (setting [8]) it was 0%; in assay [4] (at 50.0 µM), -9.75%. The growth inhibition was -2% in assay [5] (setting [7]); 11% in assay [5] (setting [8]); 19.3% in assay [5] (at 50.0 µM); 11% in assay [6] (setting [7]); 56% in assay [6] (setting [8]); 66% in assay [6] (at 50.0 µM).
`O=C(Nc1ccc(Br)cc1)Oc1ccccc1C(=O)Nc1ccccc1`: the growth inhibition in assay [1] (setting [7]) was 6%; in assay [1] (setting [8]), 95% (active); in assay [1] (at 50.0 µM) it was 79.1% (active); in assay [2] (setting [7]), 1%; in assay [2] (setting [8]), 96% (active); in assay [2] (at 50.0 µM), 70.3% (active). The growth inhibition was 0% in assay [3] (setting [7]); 98% (active) in assay [3] (setting [8]); 91% (active) in assay [3] (at 50.0 µM); 2% in assay [4] (setting [7]); 94% (active) in assay [4] (setting [8]); 54.2% in assay [4] (at 50.0 µM). In addition, the growth inhibition is 5% in assay [5] (setting [7]); 98% (active) in assay [5] (setting [8]); 89.9% (active) in assay [5] (at 50.0 µM); 4% in assay [6] (setting [7]); 96% (active) in assay [6] (setting [8]); 97.8% (active) in assay [6] (at 50.0 µM).
Regarding `COc1cc2c(cc1OC)-c1nc(N)sc1CC2`, the growth inhibition in assay [1] (setting [7]) was 2%; in assay [1] (setting [8]), -4%; in assay [1] (at 50.0 µM), 86.8% (active); in assay [2] (setting [7]), -2%; in assay [2] (setting [8]), -1%; in assay [2] (at 50.0 µM), 85.5% (active). In addition, the growth inhibition in assay [3] (setting [7]) was 2%; in assay [3] (setting [8]), -23%; in assay [3] (at 50.0 µM) it was 81.8% (active); in assay [4] (setting [7]) it was -4%; in assay [4] (setting [8]) it was 4%; in assay [4] (at 50.0 µM), 85.7% (active). Besides, the growth inhibition in assay [5] (setting [7]) is -2%; in assay [5] (setting [8]), -4%; in assay [5] (at 50.0 µM), 85.8% (active); in assay [6] (setting [7]) it was -1%; in assay [6] (setting [8]), 7%; in assay [6] (at 50.0 µM) it was 88.3% (active).
As to `COc1ccc(/C=C2\CCC/C(=C\c3ccc(OC)cc3)C2=O)cc1`, the growth inhibition in assay [1] (setting [7]) is 26%; in assay [1] (setting [8]), -17%; in assay [1] (at 50.0 µM) it was -5.5%; in assay [2] (setting [7]) it was -9%; in assay [2] (setting [8]), -17%; in assay [2] (at 50.0 µM), -11.3%. In addition, the growth inhibition in assay [3] (setting [7]) was 2%; in assay [3] (setting [8]), -17%; in assay [3] (at 50.0 µM), -2.1%; in assay [4] (setting [7]), -21%; in assay [4] (setting [8]), -20%; in assay [4] (at 50.0 µM), -72.2%. Besides, the growth inhibition in assay [5] (setting [7]) is -5%; in assay [5] (setting [8]), -5%; in assay [5] (at 50.0 µM) it was 1.05%; in assay [6] (setting [7]) it was -8%; in assay [6] (setting [8]) it was -14%; in assay [6] (at 50.0 µM), 9.55%.
On to `O=C1c2ccccc2C2(O)c3cc4ccccc4cc3OC12O` (configuration not stated), for which the growth inhibition is -7% in assay [1] (setting [7]); 41% in assay [1] (setting [8]); 52.2% in assay [1] (at 50.0 µM); -15% in assay [2] (setting [7]); 19% in assay [2] (setting [8]); 52.2% in assay [2] (at 50.0 µM). Besides, the growth inhibition is -16% in assay [3] (setting [7]); 6% in assay [3] (setting [8]); 43% in assay [3] (at 50.0 µM); -10% in assay [4] (setting [7]); 44% in assay [4] (setting [8]); 37% in assay [4] (at 50.0 µM). In addition, the growth inhibition in assay [5] (setting [7]) was -6%; in assay [5] (setting [8]) it was 59%; in assay [5] (at 50.0 µM) it was 44%; in assay [6] (setting [7]) it was -24%; in assay [6] (setting [8]), 55%; in assay [6] (at 50.0 µM), 72.7% (active).
As for `S=C(N/N=C/c1ccco1)NC12CC3CC(CC(C3)C1)C2`, the growth inhibition was 29% in assay [1] (setting [7]); 94% (active) in assay [1] (setting [8]); 2.95% in assay [1] (at 50.0 µM); 24% in assay [2] (setting [7]); 95% (active) in assay [2] (setting [8]); 8.05% in assay [2] (at 50.0 µM). Moreover, the growth inhibition in assay [3] (setting [7]) is 76% (active); in assay [3] (setting [8]) it was 96% (active); in assay [3] (at 50.0 µM), 10.9%; in assay [4] (setting [7]), 51%; in assay [4] (setting [8]), 91% (active); in assay [4] (at 50.0 µM), -0.25%. For the same molecule, the growth inhibition was 71% (active) in assay [5] (setting [7]); 93% (active) in assay [5] (setting [8]); 13.4% in assay [5] (at 50.0 µM); 47% in assay [6] (setting [7]); 94% (active) in assay [6] (setting [8]); 26.2% in assay [6] (at 50.0 µM).
Turning to `O=C(CC1C=Cc2ccccc2N1C(=O)c1ccccc1)c1ccccc1` (configuration not stated), the growth inhibition in assay [1] (setting [7]) is 1%; in assay [1] (setting [8]), 85% (active); in assay [1] (at 50.0 µM) it was 83% (active); in assay [2] (setting [7]), -4%; in assay [2] (setting [8]), 76% (active); in assay [2] (at 50.0 µM), 76.5% (active). The growth inhibition in assay [3] (setting [7]) was -7%; in assay [3] (setting [8]) it was 82% (active); in assay [3] (at 50.0 µM), 37.8%; in assay [4] (setting [7]), -17%; in assay [4] (setting [8]), 77% (active); in assay [4] (at 50.0 µM), 73% (active). For the same molecule, the growth inhibition is 21% in assay [5] (setting [7]); 93% (active) in assay [5] (setting [8]); 86% (active) in assay [5] (at 50.0 µM); -2% in assay [6] (setting [7]); 87% (active) in assay [6] (setting [8]); 88.5% (active) in assay [6] (at 50.0 µM).
For `CCC(C)NC(=S)N/N=C(\C)c1ccccn1` (configuration not stated), the growth inhibition in assay [1] (setting [7]) was 20%; in assay [1] (setting [8]), 100% (active); in assay [1] (at 50.0 µM), 78% (active); in assay [2] (setting [7]) it was 19%; in assay [2] (setting [8]), 99% (active); in assay [2] (at 50.0 µM), 85.7% (active). The growth inhibition in assay [3] (setting [7]) is 5%; in assay [3] (setting [8]) it was 98% (active); in assay [3] (at 50.0 µM) it was 90.6% (active); in assay [4] (setting [7]) it was 33%; in assay [4] (setting [8]), 100% (active); in assay [4] (at 50.0 µM) it was 90% (active). The growth inhibition in assay [5] (setting [7]) was 0%; in assay [5] (setting [8]) it was 100% (active); in assay [5] (at 50.0 µM) it was 90.5% (active); in assay [6] (setting [7]), 39%; in assay [6] (setting [8]) it was 99% (active); in assay [6] (at 50.0 µM), 89.2% (active).
